# AMA1-RON2 inh: qHTS for Inhibitors of AMA1-RON; Towards Development of Antimalarial Drug Lead: Primary Screen; Plasmodium falciparum AMA1 (3D7) - RON2 peptide interaction; AlphaScreen AMA1-biotinylated RON2 peptide binding; Potency, µM (highest dose often 58.2 µM), for inactives: top-dose activity change, negative = inhibition, usual class: inhibitors; 0.2% of 360,000 active; active = well fitted inhibition curve with a large enough effect; inconclusive = small, poorly fitted or top-dose-only effect; inactive = no such curve, though single readings can be large or run the other way;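 note: potency is the fitted concentration of half-maximal effect; 0% = vehicle wells and -100% = peptide control; nearly all actives have a fitted effect of over 45% in size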
#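 AMA1 (3D7) with his tag at 25 nM final met compounds first, then biotinylated RON2 peptide at 25 nM; detection used donor plus acceptor beads, 10 µg/mL apiece, read by AlphaScreen after 30 min at room temperature.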
# MARV entry inh: qHTS for inhibitors of binding or entry into cells for Marburg Virus. Marburg virus pseudotyped entry inhibition, cell reporter. Potency, µM (titrated, usually from 37.8 µM), for the others: top-dose activity change, negative = inhibition, actives largely listed as inhibitors. 1.8% of 300,000 active; calls by dose curve; tested in HEK293 cells; note: potency is the fitted concentration of half-maximal effect; % is set by controls: 0 for no effect and ±100 for the full control effect
# Shiga toxin inh: A qHTS for Small Molecule Inhibitors of Shiga Toxin | Vero cells, Shiga toxin protein synthesis inhibition reporter | inhibition, % at 38.7 µM | 9.2% of 290,000 active; in the data active = inhibition mostly above about 28%, no sharp cut-off; inactive = mostly below about 43%; note: 0% is about no effect
# Lassa entry inh: qHTS for Inhibitors of binding or entry into cells for Lassa Virus; Lassa virus pseudotype entry inhibition, cell reporter; Potency, µM (top dose mostly 37.9 µM), inactives show at the highest dose activity change, negative = inhibition, most hits filed as inhibitors; 1.2% of 300,000 active; AID 540256, 2011; calls by dose curve; tested in HEK293 cells; note: potency is the fitted concentration of half-maximal effect; % is set by controls: 0 for no effect and ±100 for the full control effect; nearly all actives have a fitted effect of over 50% in size
# Cycloheximide cs: Cycloheximide Counterscreen for Small Molecule Inhibitors of Shiga Toxin; cell reporter, cycloheximide protein synthesis inhibition counterscreen; max response, %; 12% of 300,000 active; AID 2314, 2010; in the data active = max response mostly above about 13%, no sharp cut-off; inactive = mostly below about 14%; note: read at 38.3 µM for the half of the compounds with a filed dose; 0% is about no effect
# * = called active by the depositor; u = inconclusive; x = not tested or not shown; + = active, no number; [ ] = remark or other dose. This excerpt belongs to a sample that is enriched for hits.
SMILES,AMA1-RON2 inh,MARV entry inh,Shiga toxin inh,Lassa entry inh,Cycloheximide cs
COc1ccc(N(C(=O)c2snc(C(N)=O)c2N)C(C(=O)NCc2ccccc2)c2ccc(O)cc2)cc1 (stereo unspecified),4%,-14%,-13,0.73µM*,6
O=c1oc2cc(OCc3nn[nH]n3)ccc2c2c1CCCC2,-19%,-13%,12,13%,-1
COc1ccc(NS(=O)(=O)c2cccc(C(=O)N/N=C(/C)c3ccc(-n4ccnc4)cc3)c2)cc1,5%,11%[46.1 µM],x,28%[46.1 µM],x
COc1ccc(S(=O)(=O)N2CCN(Cc3nc4ccc(C)cc4o3)CC2)cc1OC,x,x,x,-2%[46.1 µM],x
O=C(NCCc1ccccc1)c1nc2nc(-c3cccs3)cc(C(F)(F)F)n2n1,90%,u,+,-4%,41*
COc1ccc(Nc2oc(-c3ccc(F)cc3)nc2C#N)cc1,2%,-12%[46.1 µM],73*,u,35*
COc1cc(-c2nnc(SCC(=O)Oc3ccc(C)cc3C)o2)cc(OC)c1OC,x,u,x,-4%[46.1 µM],x
COc1ccc(-c2cc3c(=O)n(CC(=O)NCc4ccc(F)cc4)ncn3n2)cc1,24%,x,16*,x,11*
CCOC(=O)CC1CCCCN1C(=O)c1cc(COc2cccc3cnccc23)on1 (stereo unspecified),-4%,x,-5,x,9
COc1ccc(CCN2C(=O)COc3ccccc3C2C(=O)Nc2ccc3c(c2)OCCO3)cc1OC (stereo unspecified),-1%,x,x,x,x
COc1cccc(OC)c1C(=O)OCC(=O)NCCNC(=O)COC(=O)c1c(OC)cccc1OC,11%,x,x,x,x
O=C(N/N=C/c1ccccn1)c1cc(-c2ccccc2Cl)n[nH]1,103%,x,95*,x,35*
Cc1cccc(/C=N/Nc2ccc3ccccc3n2)c1,45%,x,-3,x,1
COc1ccc(CCNC(=O)CCCCn2c(=O)c3ccccc3n(Cc3cc(C)ccc3C)c2=O)cc1OC,x,-26%[46.1 µM],x,8%[46.1 µM],x
O=C(NCc1ccc2c(c1)CCN2C(=O)c1ccccc1)Nc1cccc(C(F)(F)F)c1,x,x,x,-1%[46.1 µM],x
CNC(=O)c1ccsc1NC(=O)c1ccc(S(=O)(=O)N2CCCc3ccccc32)cc1,-3%,u,-1,16µM*,3
Cn1ncc(Br)c1C(=O)N/N=C/c1ccc(OS(=O)(=O)c2ccccc2)cc1,2%,22%,8,15%,6
Cc1cccc(S(=O)(=O)NNC(=O)c2sc(C)nc2C)c1,10%,8%[46.1 µM],-11,2%,-1
CC1Oc2ccccc2C=C1/C=N/NC(=O)c1ccccc1 (stereo unspecified),16%,u,25,u,18
O=C(Nc1ccccc1)C1=C[C@@H](c2ccc(Br)cc2)C[C@@H](OCc2ccc(CO)cc2)O1,19%,x,86*,x,46*
CCN1C(=O)/C(=C2\C=Cc3ccccc3N2CC)SC1=S,1.2µM*,-7%,31,-5%,20
CCN=C1S/C(=C\c2sccc2C)C(=O)N1CC,-6%,16%[46.1 µM],31*,17%,19*
O=c1cc(-c2cccc(Br)c2)oc2cccc(O)c12,-11%,x,-7,x,-3
C=C1C(=O)C23C(O)C1CCC2C12CCCC(C)(COC(C)=O)C1C(O)C3(O)OC2 (stereo unspecified),2%,u,x,11µM*,x
O=C(c1ccccc1)c1coc2ccc(O)c(Cl)c12,-9%,-7%,118*,-10%[14.3 µM],67*
SMILES,AMA1-RON2 inh,MARV entry inh,Shiga toxin inh,Lassa entry inh,Cycloheximide cs
CN(C)c1ccc(C(=O)OCC(=O)N2CCOCC2)cc1,16%,-1%[46.1 µM],39,-2%,23*
Cc1ccc(SCC(c2ccccc2)N2CCN(CC(C)C)CCC2=O)cc1 (stereo unspecified),x,x,89*,x,42*
COc1ccc2[nH]c(N=Nc3ccccc3C)c(O)c2c1,-6%[11.6 µM],29%,+,u,16
CCOC(=O)C(=O)Nc1cc(C)on1,10%,-2%[46.1 µM],80*,-12%,72*
C/C(=C\C(=O)c1ccc(F)cc1)Nc1ccc(N2CCOCC2)cc1,-15%,23%,14,-37%,12
CC(C)(C)c1csc(CS(=O)(=O)c2ccccn2)n1,0%,x,88*,x,24*
COc1ccc(C(=O)c2sc3nc(-c4ccccc4)ccc3c2N)cc1OC,-3%,-24%,-16,u,-3
CCOc1ccc(NC(=O)Nc2cccnc2)cc1,-22%,2%[46.1 µM],60*,3%,25*
Cc1nc(NC(=O)c2ccccc2)sc1Cc1ccc2c(c1)OCO2,u,u,25*,-13%,68*
CC(C)(C)OC(=O)N1CCN(C(c2ccnc3ccccc23)c2nnnn2-c2ccc3c(c2)OCCO3)CC1 (stereo unspecified),1%,x,x,x,x
CCCCn1c(=N)c(S(=O)(=O)c2ccc(Cl)cc2)cc2c(=O)n3cccc(C)c3nc21,x,3%[46.1 µM],x,20%[46.1 µM],x
COc1ccc(C(=O)OCC(=O)NC(=O)NC2CCCC2)cc1OC,11%,x,x,x,x
Cc1ccc(NC(=O)c2ccc(OC(=O)c3cc4ccccc4o3)cc2)cc1,0%,-28%,81*,-17%,40*
COc1ccccc1Nc1c2c(nc3ccccc13)CCC2,14%,u,-6,u,-6
COc1ccc(NC(=O)c2cn(-c3ccccc3)nc2-c2cc3ccccc3o2)cc1,-2%,u,19,2%,-2
Cc1cccc(N2C(=O)CC(c3ccc(F)cc3)C3=C2COC3=O)c1 (stereo unspecified),0%,0%[46.1 µM],8,u,4
Cc1ccc(C(=O)N/N=C2\CC3CC=CC23)c(C)c1 (stereo unspecified),12%,19%,133*,17%,63*
CN(C)c1ccc(C=Nc2ccccc2)cc1,-9%,27%,53,u,5
COc1ccc2[nH]c3c(c2c1)CCN1C(=O)C(CC(=O)NC/C=C(\C)CCC=C(C)C)C[C@H](C(=O)N2CCOCC2)[C@@]31CCC1CCCC1 (stereo partly specified),15%,-3%,x,x,x
Cc1cc(C(=O)NNC(=O)Nc2ccccc2)no1,48%,-5%,1,u,-1
O=C(NCCc1ccc(F)cc1)Nc1ccccc1Cl,12%,0%[46.1 µM],55*,6%[46.1 µM],26*
O=C1NC[C@@H](CCCCN2CCN(Cc3ccccc3)C(=O)C2=O)N(Cc2ccccc2)C1=O,-5%,x,x,x,x
CCN(CC)S(=O)(=O)c1ccc(NCC2COc3ccccc3O2)c([N+](=O)[O-])c1 (stereo unspecified),-21%,u,21,u,20*
O=C(N=C1N=C2C=CC(Br)=CN2Cc2ccccc21)c1ccc([N+](=O)[O-])cc1[N+](=O)[O-],5%,-9%[46.1 µM],61*,5%,40*
CC(=O)c1ccc(NC(=O)c2cnn(-c3cccc(F)c3)c2-n2cccc2)cc1,x,x,x,-4%[46.1 µM],x
O=C(NNC(=O)c1csc(-c2cccnc2)n1)c1ccccc1,113%,2%,18,3%,30*
CC(=O)N(/N=C1\Sc2ccccc2C1=O)c1ccc(C)cc1C,-21%,u,121*,10µM*,59*
Cc1ccc(S(=O)(=O)Nc2cccc3c2O[C@H](CN(C)C(=O)Nc2cccc4ccccc24)[C@H](C)CN([C@H](C)CO)C3=O)cc1,-4%,x,x,x,x
O=C(O)c1ccc2ncsc2c1,8%,26%[46.1 µM],68*,25%,27*
